Screens from PubChem.
BoNT A protease = inhibitors of Botulinum neurotoxin A light chain protease; inhibition, % at 10 µM; 360,000 compounds, 0.17% hits; AID 588499; multiplex microsphere protease substrate cleavage, flow cytometry; also: plate controls were buffer without enzyme for full effect and enzyme alone for no effect
BoNT F protease = BoNT F light chain protease inhibition; Multiplex microsphere protease cleavage assay, flow cytometry; inhibition, % at 10 µM; 360,000 compounds, 0.22% hits; in the data active = inhibition above about 35%, passing the limit was not always enough; inconclusive = no clear call, values can overlap the other calls; also: plate controls were buffer without enzyme for full effect and enzyme alone for no effect
Anthrax LF prot = anthrax lethal factor protease inhibition. multiplex microsphere protease cleavage assay, LF. 360,000 compounds, 0.12% hits. AID 588501. inhibition, % at 10 µM; also: plate controls were buffer without enzyme for full effect and enzyme alone for no effect
Autofluor counter = flagged as autofluorescent in microsphere protease counterscreen; compound autofluorescence counterscreen, microsphere flow cytometry; active compounds read high; fluorescence intensity (test concentration not listed); 360,000 compounds, 3.1% hits; in the data active = fluorescence intensity above about 16000; inconclusive = no clear call, values can overlap the other calls
* = called active by the depositor; ? = inconclusive. Most compounds without a hit are left out; they make up all but 3.5% or so of the library. Rule as the data show it, unless noted: active = inhibition above about 30%; inconclusive = no clear call, values can overlap the other calls; inactive = below that.

SMILES	BoNT A protease	BoNT F protease	Anthrax LF prot	Autofluor counter
COc1ccc2nc(/C=N/NC(=O)CCCCCNC(=O)OC(C)(C)C)ccc2c1	-7	?	-8	4624
COc1ccc(OCc2nc(C#N)c(N3CCN(c4ccc(OC)cc4)CC3)o2)cc1	-1	-6	-8	5128
CCNC(=O)N(C)[C@H]1C[C@H]2c3[nH]c4ccccc4c3CCN2C[C@H]1[C@H](C)O	1	-3	0	5598
Cn1c(-c2cc3ccc(OC(=O)C(C)(C)C)cc3oc2=O)nc2ccccc21	0	1	0	16715*
O=C(CCCSc1nc2ccccc2s1)NC1=NCCS1	1	-5	0	23045*
Nc1c(C(=O)c2ccc(Br)cc2)oc2ccccc12	0	1	-3	2494
COc1ccc(NC(=O)c2ccccc2C)cc1	4	?	-1	3987
COc1ccc(-c2nnc(SC)n2C)cc1	-2	-16	-5	12673
O=C(O)c1cccc(CSc2nnc(Cc3ccccc3)o2)c1	?	-2	1	22785*
O=C(O)CCSc1nc2ccccc2s1	2	1	-4	22416*
Cc1cc2occ(CC(=O)Nc3nccs3)c2cc1C(C)C	?	2	-2	22242*
Cc1ccc(CN(C(=O)c2csnn2)C(C(=O)NC2CCCC2)c2ccco2)cc1 (configuration not stated)	-2	-7	5	3847
CCc1c(C)sc(NC(=O)c2ccco2)c1C(=O)N1CCCCC1	2	1	0	22698*
O=C(c1ccco1)N1CCCC(c2nc3c(nnn3Cc3ccc(F)cc3)c(=O)[nH]2)C1 (configuration not stated)	1	-6	1	3969
CCn1c(SC/C=C/c2ccccc2)nnc1-c1cccs1	-3	-5	1	20863*
COC(=O)c1ccc(C2C(C(=O)OCC(C)C)=C(C)N=C3SCCC(=O)N32)cc1 (configuration not stated)	0	-1	-3	22462*
CN1CCN(S(=O)(=O)c2ccc3ccccc3c2)CC1	0	-2	-7	6375
Cc1ccc(-c2nnc3n2N=C(c2ccc(Br)cc2)CS3)cc1	0	-8	-12	5697
COc1ccccc1NC(=O)CC1C(=O)NCCN1C(=O)Nc1ccccc1 (configuration not stated)	3	5	3	21334*
COc1ccc(S(=O)(=O)Nc2c(O)ccc3ccccc23)cc1OC	4	?	1	4093
CCCS(=O)(=O)NC(=O)C1(C)CCN1C(=O)Cc1ccc(Cl)cc1Cl (configuration not stated)	-1	-7	-8	4006
Cc1cccc2cc(C(c3nnnn3CC3CCCO3)N3CCOCC3)c(=O)[nH]c12 (configuration not stated)	?	8	-7	18150*
Cc1cnn(C2CCN(C)CC2)c1N	-2	-7	-4	16760*
CC(=O)Oc1ccc2cc(-c3nc4ccccc4n3C)c(=O)oc2c1	1	7	0	5799
CC1(C)NC(=O)N(CCCCOc2ccc3ccccc3c2Cl)C1=O	-1	-3	-1	24165*
SMILES	BoNT A protease	BoNT F protease	Anthrax LF prot	Autofluor counter
Cc1nn(CC(=O)N(C)C)c(C)c1S(=O)(=O)N1CCOCC1	2	-6	1	5480
CCCCN(C=O)c1c(CC)nc2ccc(C(=O)Nc3cc(-c4ccccc4)ccc3OC)cn12	0	-3	-2	3889
COc1cccc(S(=O)(=O)Nc2ccc3sc(C)nc3c2)c1	0	-3	-3	16651*
Cc1cc(Nc2ccc(Cl)cc2)nc(N)n1	1	0	-4	21661*
CC(=O)c1cccc(-c2ccnc3c2CC(C(=O)NCc2ccco2)O3)c1 (configuration not stated)	-1	-3	-6	3812
CCOc1ccc(CNC(=O)CCC(=O)n2nc(C)c3ccccc32)cc1	-1	-5	-3	5354
CCCNC(=O)c1cc(SC)ccc1Cl	8	7	-9	20823*
O=C(N/C(=C/c1ccc(Cl)cc1)C(=O)N1CCOCC1)c1ccccc1	0	6	0	4065
CC(C(=O)O)n1nc(-c2ccccc2)c2ccccc21 (configuration not stated)	1	3	20	3069
CCOC(=O)[C@@H]1[C@H]2COc3cc(OC)ccc3[C@@H]2N2C(=O)N(c3ccc(F)cc3)C(=O)[C@]12C	0	2	4	3022
CC(=O)C1=CCC(c2ccccc2)N(S(=O)(=O)c2cccc(C)c2)C1 (configuration not stated)	0	-10	-6	6527
CCOC(=O)c1c(C)c(C(=O)NC(C)COC)c(C)n1C (configuration not stated)	?	-5	-3	17439*
C=C(C)CSc1nnc([C@@H](N)Cc2c[nH]c3ccccc23)o1	?	-6	-2	19997*
CC(Nc1ccc(F)cc1)=[N+](C)CCNS(=O)(=O)c1ccc(Cl)cc1	1	5	2	4352
c1ccc2sc(-c3ccc4c(c3)OCO4)nc2c1	-1	-5	-3	21120*
Cc1ccc(NC(=O)CCc2c(C)nc3ncnn3c2C)cc1	0	-3	-5	8994
CCN(CCCNC(=O)COc1cc(=O)n(C)c2ccccc12)c1cccc(C)c1	7	4	-12	17522*
CCOC(=O)c1oc2cccc(O)c2c1C	0	-6	-1	5806
CC(Sc1nnc(-c2ccco2)o1)C(=O)NCCC1=CCCCC1 (configuration not stated)	1	-4	-5	4089
COc1cc(C2NC(=S)NC(c3ccccc3)=C2C(C)=O)cc(Cl)c1OCC(=O)O (configuration not stated)	0	-1	1	23312*
Brc1ccc(Oc2ncc(CN3CCOCC3)s2)cc1	?	12	-10	18177*
CC(CNc1nc2ccc(Cl)cc2n2cnnc12)c1ccccc1 (configuration not stated)	-1	1	-14	3709
CC(C)CC(=O)N1CCC(O)(CS(=O)(=O)Cc2ccccc2Cl)CC1	?	-7	-2	21027*
CCn1c(SCC(=O)Nc2cc(C)on2)nnc1-c1cccnc1	-1	-2	-2	20847*
O[C@@H]1CN(Cc2ccccc2Cl)CC[C@H]1N1CCOCC1	-7	-16	5	3755
SMILES	BoNT A protease	BoNT F protease	Anthrax LF prot	Autofluor counter
CCN(CC)C(=O)C(C)OC(=O)COc1ccc(Cl)cc1C (configuration not stated)	-1	-2	-3	22121*
N/C(=N\OC(=O)c1ccc(Cl)c(Cl)c1)c1ccccn1	0	2	-2	9865
COc1ccc(CN(CC2CCCO2)C(=O)CN2C(=O)C(C)Oc3ccc(C)cc32)cc1OC (configuration not stated)	0	-3	0	3865
CCC(CC)C(=O)Nc1cccc(S(=O)(=O)c2cccc(NC(=O)C(CC)CC)c2)c1	-1	-1	-1	16846*
CC(C)c1cc(C(N)=O)c(NC(=O)C2CCC2)s1	1	4	0	21955*
Cc1cccc(-n2cnc3cc(C(=O)NCC4CCCO4)ccc32)c1 (configuration not stated)	0	0	4	3683
NC(=O)C1CCN(c2nc(C3CC3)nc3c2nnn3Cc2ccccc2Cl)CC1	?	-5	-3	25043*
